PubChem BioAssay (Tox21)
“And” between values parts separate entries of the source, which are not always exact repeats. Identical values can stand only once. Records with an inconclusive call do not appear. A call without a number means that no potency is given here. Some compounds were tested as several samples or in several runs, with calls that do not always agree. The source made the active and inactive calls. Unless noted, calls come from the whole dose curve; as a rule, active = well fitted curve in the direction sought with a large enough effect in the repeat runs; inconclusive = weak or mixed curves; inactive = no such curve, though single readings can be large; an effect the other way counts as inactive or inconclusive.

Tests used:
[1] = qHTS assay to identify small molecule agonists of the hypoxia (HIF-1) signaling pathway - cell viability counter screen (AID 1224844; calls by dose curve; note: nearly all actives have a fitted effect of over 50% in size; note: potency is the fitted concentration of half-maximal effect)
Procedure, shortened: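 HRE-bla ME-180 cells, 2,000/well in 0.5% dialyzed FBS medium, treated 17 h at 37C with compounds. Viability read in the same wells as the bla reporter, by CellTiter-Glo luminescence after 30 min at room temperature.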

[2] = qHTS assay to identify small molecule agonists of H2AX (AID 1224845; active = well fitted activation curve with a large enough effect in the signal ratio in the repeat runs, not every such curve was filed as active; the % refers to the signal ratio)
Procedure, shortened: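 Wild-type CHO-K1 cells, plated overnight, exposed 3hr at 37C to 15 concentrations (0.76% DMSO final). Lysed, then HTRF anti-pH2AX (S139) cryptate and anti-H2AX-d2 antibodies, 24 hr room temperature; 665/620 nm emission read.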

[3] = qHTS assay to identify small molecule agonists of H2AX - cell viability counter screen (AID 1224847; calls by dose curve; note: nearly all actives have a fitted effect of over 30% in size; note: potency is the fitted concentration of half-maximal effect)
Procedure, shortened: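 Cells plated first: CHO-K1, 1000 per well in 10% FBS medium, incubated overnight at 37C. Then 15-point compound titration added (final DMSO 0.76%) for 3 hr. Finally CellTiter-Glo added and luminescence read.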

[4] = qHTS assay to identify small molecule antagonists of the estrogen related receptor (ERR) signaling pathway from Tox21 library (AID 1224848); note: nearly all actives have a fitted effect of over 50% in size; note: potency is the fitted concentration of half-maximal effect
Procedure, shortened: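 Luminescent reporter read-out (ONE-Glo) from NTP's ERR cell line after 18 h treatment at 37 C with DMSO-dissolved Tox21 compounds; cells pre-plated 6 h beforehand at 2,000 per well.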

[5] = qHTS assay to identify small molecule agonists of the estrogen related receptor (ERR) signaling pathway from Tox21 library (AID 1224849; calls by dose curve; note: nearly all actives have a fitted effect of over 15% in size); settings: ERR reporter cell line, ONE-Glo luciferase, 18 h
Procedure, shortened: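 ERR reporter cells (NTP line) pre-incubated 6 hours at 37 C, then exposed to compounds for 18 hours at 37 C. ONE-Glo luciferase luminescence was read after 30 minutes at room temperature.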

[6] = qHTS RealTime-Glo MT Cell Viability Assay in HepG2 cells - 24 hour (AID 1224867); note: nearly all actives have a fitted effect of over 50% in size
Procedure, shortened: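 Luminescence read-out: viable HepG2 cells reduce a prosubstrate to a NanoLuc substrate, giving a signal proportional to live cell number. Reads taken at 0, 8, 16, 24, 32 and 40 h of compound exposure at 37 C.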

[7] = qHTS RealTime-Glo MT Cell Viability Assay in HEK293 cells - 32 hour (AID 1224868); note: nearly all actives have a fitted effect of over 50% in size; note: potency is the fitted concentration of half-maximal effect
Procedure, shortened: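 Nonlytic real-time viability readout: viable cells convert prosubstrate to NanoLuc substrate, giving luminescence proportional to live cell number. HEK293, 600 cells/well, compound added after 5 h, continuous culture at 37 C.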

[8] = qHTS RealTime-Glo MT Cell Viability Assay in HepG2 cells - 40 hour (AID 1224870); note: nearly all actives have a fitted effect of over 50% in size
Procedure, shortened: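 HepG2 cells (600/well) mixed with RealTime-Glo MT reagent, settled 5 h at 37 C/5% CO2 before compound addition. Nonlytic NanoLuc luminescence from viable-cell prosubstrate reduction read repeatedly during 40 h treatment at 37 C.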

[9] = A CellTox Green Cytotoxicity Assay to monitor cytotoxicity in HEK293 cells - 0 hour (AID 1224869); note: nearly all actives have a fitted effect of over 50% in size
Procedure, shortened: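 HEK293 cells, 600/well, were preincubated 5 hours and then exposed to compounds at 37 C for up to 40 hours. A cell-impermeant cyanine dye staining dead-cell DNA was read by fluorescence at 0, 8, 16, 24, 32 and 40 h time points.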

[10] = qHTS assay to identify small molecule agonists of the hypoxia (HIF-1) signaling pathway (AID 1224846; active = well fitted activation curve with a large enough effect in the signal ratio in the repeat runs, not every such curve was filed as active; the % refers to the signal ratio)
Procedure, shortened: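 HRE-bla ME-180 beta-lactamase reporter cells in medium with 0.5% dialyzed FBS, pre-incubated 5 h then exposed to compounds 17 h at 37C, 5% CO2; reporter induction read with CCF4-AM FRET substrate.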

[11] = at 92.4 µM (top of the series) unless noted

| Compound | Potency [1] | outcome [2] | Potency [3] | Potency [4] | activity change, positive = activation [5, 11] | Potency [6] | Potency [7] | Potency [8] | activity change, positive = activation ([5]; at 42.5 µM (top of the series)) | activity change, positive = activation ([5]; at 92.4 µM (top of the series)) | Potency [9] | outcome [10] |
| --- | --- | --- | --- | --- | --- | --- | --- | --- | --- | --- | --- | --- |
| O=C(O)CCCc1ccccc1 | inactive | inactive | inactive | inactive | 7.78% [at 42.5 µM] (inactive) | inactive | inactive | inactive |  |  |  |  |
| COCCc1ccc(OCC(O)CNC(C)C)cc1 (centres undefined) | inactive | inactive | inactive | inactive |  | inactive | inactive | inactive | 5.48% (inactive) | -13% (inactive) | inactive |  |
| CC(=O)CC(C)(C)C1CCCCC1 | inactive | inactive | inactive | inactive | 0.591% (inactive) | inactive | inactive |  |  |  | inactive |  |
| COc1c(N2C[C@@H]3CCCN[C@@H]3C2)c(F)cc2c(=O)c(C(=O)O)cn(C3CC3)c12 | inactive | inactive |  |  |  | inactive | inactive |  |  |  | inactive | inactive |
| COC(=O)C1=C(C)NC(C)=C(C(=O)OC)C1c1ccccc1[N+](=O)[O-] | 49 µM (active) and inactive | inactive | inactive | inactive |  | inactive | inactive | inactive | -8.97% (inactive) | -13.3% (inactive) |  |  |
| C=C(C)CS(=O)(=O)O | inactive | inactive | inactive | inactive | 0.527% (inactive) | inactive |  | inactive |  |  | inactive |  |
| NS(=O)(=O)c1ccc(C(=O)O)cc1 | inactive | inactive | inactive | inactive | 9.6% [at 42.5 µM] (inactive) | inactive | inactive | inactive |  |  | inactive |  |
| CC(C)OC(=O)c1ccccc1 | inactive | inactive | inactive | inactive | 0.248% (inactive) | inactive |  |  |  |  | inactive |  |
| O=C1CC2CC1C1CCCC21 (centres undefined) | inactive | inactive |  |  | -0.257% (inactive) | inactive | inactive | inactive |  |  |  | inactive |
| O=C(CCCN1CCC(O)(c2cccc(C(F)(F)F)c2)CC1)c1ccc(F)cc1 | inactive | inactive | inactive | inactive | -10.2% [at 42.5 µM] (inactive) | inactive | 19 µM (active) |  |  |  | inactive |  |
| CC(=O)OCC(=O)[C@@]1(O)CCC2C3CCC4=CC(=O)CC[C@]4(C)C3[C@@H](O)C[C@@]21C (some centres undefined) | inactive | inactive | inactive | inactive | -12.1% [at 42.5 µM] (inactive) | inactive |  | inactive |  |  | inactive |  |
| CCc1cccc2c(CCO)c[nH]c12 | inactive | inactive | inactive | inactive | 6.5% [at 42.5 µM] (inactive) | inactive |  |  |  |  | inactive |  |
| CN(C)CCCNCCCN(C)C | inactive | inactive | inactive | inactive | -4.23% (inactive) | inactive | inactive |  |  |  | inactive |  |
| Nc1c2c(nc3ccccc13)CCCC2O (centres undefined) | inactive | inactive | inactive | inactive | 0.138% [at 42.5 µM] (inactive) | inactive | inactive | inactive |  |  | inactive |  |
| CN1C(=O)N(C)C(O)C1O (centres undefined) | inactive | inactive | inactive | inactive | 0.239% (inactive) | inactive |  | inactive |  |  | inactive |  |
| CC(C)(c1ccc(O)cc1)c1ccc(O)cc1 | inactive | inactive | inactive and 103 µM (active) | 30.3 µM (active) | -29.8% (inactive) and -30.2% (inactive) | inactive |  |  |  |  |  |  |
| COc1ccc2c(c1)c(CC(=O)OCC(=O)O)c(C)n2C(=O)c1ccc(Cl)cc1 | inactive | inactive | inactive | inactive | 3.06% [at 42.5 µM] (inactive) | inactive | inactive | inactive |  |  |  |  |
| CN1CCN(c2cc3c(cc2F)c(=O)c(C(=O)O)cn3-c2ccc(F)cc2)CC1 | inactive | inactive |  |  | -10.8% [at 42.5 µM] (inactive) | inactive |  | inactive |  |  |  | inactive |
| CCn1ccnc1CC1COc2ccccc2O1 (centres undefined) | inactive | inactive | inactive |  | 8.29% [at 42.5 µM] (inactive) | inactive | inactive |  |  |  | inactive |  |
| CCN(CC)CCOCCOC(=O)C1(c2ccccc2)CCCC1 | inactive | inactive | inactive |  |  | inactive | inactive | inactive |  |  | inactive |  |
